Laboratory results: PubChem BioAssay
Several values for one entry are separate records, joined by “and”; a condition that tells them apart may be missing. Identical values can stand only once. A number with no mark means an inactive call. How the calls were made is not given here.

Target: Pantothenate synthetase (Mycobacterium tuberculosis (strain ATCC 25618 / H37Rv)) (UniProt P9WIL5)
Assay: Recombinant Mtb pantothenate synthetase (PanC) inhibitors, coupled enzyme, confirmatory (AID 375);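 further: 0% = full reaction with vehicle and 100% = no enzyme background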
Conditions: coupled enzyme assay; at 10 µM, hits give high values

Chain of Pantothenate synthetase (Mycobacterium tuberculosis (strain ATCC 25618 / H37Rv)) (P9WIL5 whole entry, looked up): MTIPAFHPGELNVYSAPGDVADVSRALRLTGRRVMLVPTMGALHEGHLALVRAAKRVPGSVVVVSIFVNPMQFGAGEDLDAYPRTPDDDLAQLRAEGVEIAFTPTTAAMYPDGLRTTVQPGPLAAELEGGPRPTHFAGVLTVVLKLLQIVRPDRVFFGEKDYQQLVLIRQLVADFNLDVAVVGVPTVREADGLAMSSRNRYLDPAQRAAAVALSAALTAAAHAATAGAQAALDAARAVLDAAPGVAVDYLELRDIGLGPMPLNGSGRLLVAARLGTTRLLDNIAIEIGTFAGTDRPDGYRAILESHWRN

SMILES	inhibition
COCCn1nnnc1C(c1cc2cc(C)cc(C)c2[nH]c1=O)N1CCN(c2ccccc2F)CC1 (stereo not given)	2%
COc1cc(OC)cc(C(=O)NCc2n[nH]c(=S)n2-c2ccccc2OC)c1	0%
O=C(CC1(O)C(=O)Nc2ccccc21)c1ccc2c(c1)OCO2 (stereo not given)	0%
Nc1ccc(C(=O)O)c(O)c1	1% and 0%
O=C(OCn1nnc2ccccc2c1=O)C1CCN(S(=O)(=O)c2cccs2)CC1	0%
Cc1ccc(Oc2ccc(-c3nc(N)nc(N)n3)cc2)cc1	7%
CC(=O)NC(Cc1ccccc1)C(=O)NC1CCN(C(=O)c2cnccn2)CC1 (stereo not given)	0%
N#Cc1nc(-c2ccco2)oc1N1CCN(c2cccc(Cl)c2)CC1	6%
C[C@]12CC[C@@H]3c4ccc(OS(=O)(=O)O)cc4CC[C@H]3[C@@H]1CCC2=O	0%
CC(=O)Nc1nnc(SCC(=O)NCC2CCCO2)s1 (stereo not given)	0%
NC(CO)C(=O)NNCc1ccc(O)c(O)c1O (stereo not given)	0%
Cc1ccc(NC(=O)c2ccco2)cc1NC(=O)CSc1nnc(-c2cccs2)n1C	3%
c1ccc(-c2n[nH]c3ccccc23)cc1	0%
NC(=O)CCS(=O)(=O)CCN1CCCCC1	0%
COc1ccc(-c2cc(C(=O)NCCc3ccccc3)no2)cc1OC	4%
CN(C)c1ccc(NC(=O)Cn2cc3c(n2)CCCC3)cc1	0%
CC1=C(C(=O)OC2CCCCCC2)C(c2ccc(C)o2)C2=C(CCCC2=O)N1 (stereo not given)	0%
CCOC(=O)c1cc2c(=O)n3ccccc3nc2n(CC(C)C)c1=NC(=O)c1ccco1	0%
Nc1nnnn1/N=C/c1ccccn1	0%
CCOC(=O)c1cccc(NC(=O)c2ccco2)c1	0%

SMILES	inhibition
COc1ccc(NC(=O)CN(c2ccc(C(C)C)cc2)S(=O)(=O)c2c(C)noc2C)cc1OC	0%
COc1ccccc1-n1nnnc1SCc1ccccc1	3%
O=S(=O)(c1ccc(S(=O)(=O)N(Cc2ccco2)Cc2ccccc2Cl)cc1)N1CCCC1	0%
Cc1cccc(OCC(=O)Nc2cc(C)ccc2O)c1	0%
O=C(Nc1ccc(Cl)cc1C(=O)Nc1ccncc1)c1ccco1	4%
CC(=O)[C@@]1(O)CC[C@H]2[C@@H]3C[C@H](C)C4=CC(=O)CC[C@]4(C)[C@H]3CC[C@@]21C	1%
Nc1nc(N)c2nc(-c3ccccc3)c(N)nc2n1	0%
COCCNC(=O)CN1CCC(NC(=O)Nc2ccc(C(F)(F)F)cc2)CC1	4%
CCOC(=O)c1c(C)[nH]c(C=Nc2ccccc2)c1O	0%
Cc1cc(NC(=O)CSc2nc(C3CCCCC3)nc3ccccc23)no1	0%
Cc1cccc(C2CC(c3ccc(Cl)cc3)Nc3nc(N)nn32)c1 (stereo not given)	0%
Cc1cc(Nc2ccccc2)n(CCC#N)n1	14%
Cc1sc2nc(SCC(=O)N3CCN(CCO)CC3)n(-c3ccccc3)c(=O)c2c1C	6%
CCN(CC)C(=O)C1CCN(CC2CC=CCC2)CC1 (stereo not given)	0%
CCn1ncc(Cl)c1C(=O)Nc1ccncc1	3%
COCCn1nnnc1SCC(=O)N1CCCCC1	0%
COc1ccc2cc(C#N)c(N3CCN(Cc4nnnn4CCC(C)C)CC3)nc2c1	8%
Cc1nc(-c2cnn(-c3ccccc3)c2)c2cc(C)oc2n1	2%
O=C(CCCCCN1C(=O)CCC1=O)NCc1ccccc1	11%
COC(=O)c1ccccc1NC(=O)Cn1c(-c2nonc2N)nc2ccccc21	0%
